Data published in PubChem BioAssay (NCATS).
Records with an inconclusive call do not appear. The source made the active and inactive calls. Calls come from the whole dose curve.

molecular target: Cytochrome P450 1A2 (Homo sapiens) (UniProt P05177); experiment: p450-cyp1a2 (AID 410); details: recombinant CYP1A2, luciferin-ME demethylation, luminescence; series mostly up to 57 µM; activity change, negative = inhibition: at the top concentration;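 note: -100% = full effect of reference inhibitor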
Summary of the method: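 Inhibition was calculated relative to 57 uM furafylline (full inhibition). The reaction used human CYP1A2 at 20nM with Luciferin-ME at its Km, 100uM, driven by an NADPH-regenerating system for 60 min at room temperature.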

Sequence of Cytochrome P450 1A2 (Homo sapiens) (P05177 whole entry, looked up): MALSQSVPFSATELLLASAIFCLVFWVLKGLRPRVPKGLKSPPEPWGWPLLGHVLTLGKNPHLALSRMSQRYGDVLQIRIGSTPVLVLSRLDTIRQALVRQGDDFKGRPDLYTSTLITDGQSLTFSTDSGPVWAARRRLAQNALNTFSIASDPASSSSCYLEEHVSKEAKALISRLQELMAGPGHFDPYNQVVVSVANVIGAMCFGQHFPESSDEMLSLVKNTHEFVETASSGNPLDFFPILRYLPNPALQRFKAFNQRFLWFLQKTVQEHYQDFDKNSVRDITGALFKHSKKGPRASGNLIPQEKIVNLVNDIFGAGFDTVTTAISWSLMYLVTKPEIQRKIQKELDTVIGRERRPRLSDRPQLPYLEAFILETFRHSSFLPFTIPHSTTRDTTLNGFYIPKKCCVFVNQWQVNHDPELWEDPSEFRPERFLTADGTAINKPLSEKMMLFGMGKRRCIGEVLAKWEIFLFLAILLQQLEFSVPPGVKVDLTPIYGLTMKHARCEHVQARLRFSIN

Activity change, negative = inhibition, inactive:
CC(C)[C@@H](CC(=O)N[C@@H]1CCNC[C@H]1C(=O)N[C@H](CC(=O)N[C@@H](CCC(=O)O)CC(=O)O)Cc1ccccc1)NC(=O)C[C@H](CO)NC(=O)[C@@H]1CCCC[C@H]1N -19.5%
NCCC[C@@H](CC(=O)N[C@@H]1CCNC[C@H]1C(=O)N[C@H](CC(=O)N[C@@H](CCC(=O)O)CC(=O)O)Cc1c[nH]c2ccccc12)NC(=O)C[C@H](CO)NC(=O)[C@@H]1CCCC[C@H]1N -19.2%
NCCC[C@@H](CC(=O)N[C@@H]1CCCC[C@H]1C(=O)N[C@H](CC(=O)N[C@@H](CCC(=O)O)CC(=O)O)Cc1c[nH]c2ccccc12)NC(=O)C[C@H](CO)NC(=O)[C@@H]1CNCC[C@H]1N -12.2%
CC(C)[C@@H](CC(=O)N[C@@H]1CCNC[C@H]1C(=O)N[C@H](CC(=O)N[C@@H](CCC(=O)O)CC(=O)O)Cc1ccccc1)NC(=O)C[C@H](CO)NC(=O)[C@@H]1CNCC[C@H]1N -35%
CC(C)C[C@@H](CC(=O)N[C@@H](CCC(=O)O)CC(=O)O)NC(=O)[C@@H]1CCCC[C@H]1NC(=O)C[C@@H](NC(=O)C[C@H](CO)NC(=O)[C@@H]1CCCC[C@H]1N)C(C)C -24.6%
CC(C)[C@@H](CC(=O)N[C@@H]1CCNC[C@H]1C(=O)N[C@H](CC(=O)N[C@@H](CCC(=O)O)CC(=O)O)Cc1c[nH]c2ccccc12)NC(=O)C[C@H](Cc1c[nH]c2ccccc12)NC(=O)[C@@H]1CCCC[C@H]1N -13%
CC(C)C[C@@H](CC(=O)N[C@H](CC(=O)N[C@@H]1CCCC[C@H]1C(=O)N[C@H](CC(=O)N[C@@H](CCC(=O)O)CC(=O)O)CC(C)C)C(C)C)NC(=O)[C@@H]1CCCC[C@H]1N -1%
